# This is a sample that favours compounds with a hit; in the whole collection about 2.4% have one here.
# POLK inh = inhibitors of human DNA polymerase kappa; Q9UBT6; AID 588579; 400,000 compounds, 0.53% hits; purified Pol kappa, fluorescent DNA synthesis assay, 10 min; Potency, µM (highest dose often 107 µM), for inactives: at the top dose activity, negative = inhibition, hits mostly inhibitors; also: % is scaled to controls: 0 for no effect and ±100 for the full control effect
#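 10 nM Pol kappa preincubated 15 min at room temperature with compounds, then reaction started with substrate at 50 nM final. Fluorescence read kinetically at 0 and 10 min; buffer-only wells served as negative control.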
# Pol eta inh = blocks human DNA polymerase eta activity. 390,000 compounds, 1.2% hits. Q9Y253. Potency, µM (titrated, usually from 114 µM), without a hit: at the top dose activity change, negative = inhibition, hits mostly inhibitors. recombinant Pol eta, fluorescent DNA replication assay. AID 588591; also: % is scaled to controls: 0 for no effect and ±100 for the full control effect
# Target sequence (Q9Y253 whole entry, looked up): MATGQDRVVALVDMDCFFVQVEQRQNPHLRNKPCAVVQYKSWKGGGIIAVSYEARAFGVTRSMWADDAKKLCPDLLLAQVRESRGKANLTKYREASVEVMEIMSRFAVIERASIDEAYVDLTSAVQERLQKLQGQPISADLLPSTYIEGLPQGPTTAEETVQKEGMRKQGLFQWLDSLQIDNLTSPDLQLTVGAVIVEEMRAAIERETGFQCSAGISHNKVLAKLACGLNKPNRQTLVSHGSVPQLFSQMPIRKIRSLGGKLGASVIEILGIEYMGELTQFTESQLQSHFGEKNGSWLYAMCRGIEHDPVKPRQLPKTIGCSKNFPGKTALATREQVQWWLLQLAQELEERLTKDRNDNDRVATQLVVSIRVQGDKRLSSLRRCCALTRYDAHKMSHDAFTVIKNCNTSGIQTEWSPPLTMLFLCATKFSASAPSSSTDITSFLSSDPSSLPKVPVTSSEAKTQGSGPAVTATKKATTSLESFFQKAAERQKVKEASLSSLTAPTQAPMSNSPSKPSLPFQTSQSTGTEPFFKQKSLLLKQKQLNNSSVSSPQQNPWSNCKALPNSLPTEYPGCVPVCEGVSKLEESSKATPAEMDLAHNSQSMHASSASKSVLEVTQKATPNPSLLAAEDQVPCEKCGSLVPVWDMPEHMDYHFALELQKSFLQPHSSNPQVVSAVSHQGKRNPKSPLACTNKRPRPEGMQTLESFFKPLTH
#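 Pol eta (10 nM) was preincubated with compounds for 15 min at room temperature, after which fluorescent replication substrate (50 nM final) was added to start the reaction. Fluorescence was read kinetically at 0 and 10 min.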
# WRN inhibitor = inhibitors of human WRN helicase; Potency, µM (doses to about 114 µM), without a hit: at the highest dose activity change, negative = inhibition, actives largely listed as inhibitors; Q14191; WRN helicase unwinding, fluorescent forked duplex, kinetic; 360,000 compounds, 0.46% hits; AID 651768; also: % is scaled to controls: 0 for no effect and ±100 for the full control effect; nearly all actives have a fitted effect of over 55% in size
#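 Primary qHTS, 1536-well format. 20 nM WRN + compound, 15 min RT; start with 100 nM forked fluorophore/quencher duplex, 2 mM ATP (final); kinetic read ex 525/em 598 nm.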
# Pol beta inh = DNA polymerase beta (human) inhibition | P06746 | Pol beta primer extension/strand displacement, fluorescence kinetic | Potency, µM (titrated, usually from 114 µM), for inactives: at the highest dose activity change, negative = inhibition, most hits filed as inhibitors | 340,000 compounds, 1.3% hits; also: % is scaled to controls: 0 for no effect and ±100 for the full control effect
#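 Values derive from four-parameter Hill fits of normalized kinetic data: reads at 0 and 10 min following addition of 50 nM substrate to 10 nM Pol beta preincubated 15 min with compound.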
# FEN1 inhibitor = inhibitors of human flap endonuclease 1. Recombinant FEN1 flap cleavage, fluorescence, 15 min. 390,000 compounds, 0.35% hits. P39748. AID 588795. Potency, µM (highest dose often 114 µM), for the others: at the top dose activity change, negative = inhibition, actives largely listed as inhibitors; also: % is scaled to controls: 0 for no effect and ±100 for the full control effect; nearly all actives have a fitted effect of over 65% in size
#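 Quantitative HTS format: each compound was titrated, incubated with 10 nM nuclease for 15 min at room temperature, then challenged with flap substrate at 50 nM final. Signal change over 15 min gave concentration–effect curves.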
# POLI inh = blocks human DNA polymerase iota activity; 390,000 compounds, 1% hits; Pol iota fluorescent replication assay, 10 min; AID 588590; Q9UNA4; Potency, µM (highest dose often 115 µM), for the others: top-dose activity, negative = inhibition, usual class: inhibitors
#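 Fluorescent replication assay read twice, at 0 min and 10 min after adding 50 nM (final) substrate. Enzyme (10 nM) and compounds were first incubated 15 min at room temperature; enzyme-free buffer wells were negative controls.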
# * hit, by the source's call; ? = inconclusive; · = no result given; ! = repeats disagree; [ ] = dose if it differs, or a comment. Calls follow the shape of the dose curve; as a rule, active = well fitted curve in the direction sought with a large enough effect; inconclusive = small, poorly fitted or top-dose-only effect, or another doubt; inactive = no such curve, though single readings can be large; an effect the other way counts as inactive or inconclusive. Potency is read from the fitted curve at half-maximal effect.
SMILES,POLK inh,Pol eta inh,WRN inhibitor,Pol beta inh,FEN1 inhibitor,POLI inh
N#Cc1ccc(N=c2ssnc2Cl)cc1,-2%,-9%,40µM*!,17%,?,?
CC(CN1CCN(c2ccccc2)CC1)c1ccccc1 (stereo unspecified),-16%,-10%,-3%[11.6 µM],15%,-9%,45µM*
Cc1nn(CC(=O)NCc2cccc(F)c2)c(=O)c2cccn12,89µM*,-15%,-4%[11.6 µM],0%,1%,?
CCC1(OC(=O)CN(C)C)C(=O)OCc2c1cc1n(c2=O)Cc2cc3c(N)cccc3nc2-1 (stereo unspecified),?,7.9µM*,?,·,?,8.9µM*
CC(=O)Nc1ccc(/C=C/c2ccncc2)cc1,1%,·,·,·,10%,13%
Cc1nc2nc(C)c(CCC(=O)NCCCN3CCN(c4cccc(Cl)c4)CC3)c(C)n2n1,3%,-6%,-10%[57.1 µM],15%,11%,32µM*!
O=C(Nc1cc(-c2ccccc2)sc1C(=O)O)c1cccc(F)c1,-16%,?,-21%,71µM*,?,?
CCOC(=O)N1CCC(NC(=O)Cn2ncc3ccccc32)CC1,-4%,-5%,-12%[57.1 µM],10%,4%,26%
O=C(O)C1C2C=CC(C2)C1C(=O)NCCc1ccncc1 (stereo unspecified),-19%,?,2%,50µM*,4%,-13%
O=C(CSc1nnc(SCC(=O)c2ccco2)s1)c1ccco1,?,16µM*,?,32µM*,-9%,?
COc1cccc(-c2noc(-c3cc4ccccc4oc3=O)n2)c1OC,1%,-7%,·,18%,-1%,71µM*
CC(=O)Nc1ccc(NC(=O)c2cc(-c3ccc(C)c(C)c3O)n[nH]2)cc1,-8%,-17%,-4%,2%,-17%,24%
S=c1[nH]c(=S)c2[nH]cnc2[nH]1,-11%,·,·,·,-1%,79µM*
COc1ccc(C(=O)c2sc(Nc3cc(Cl)ccc3C)nc2N)cc1OC,-17%,-16%,·,28µM*,-3%,?
COc1ccc(Cl)cc1NC(=O)c1c(NCc2ccc(C)o2)sc2c1CCC(C)C2 (stereo unspecified),-13%[60.1 µM],-11%,·,1%,-9%,5%
NC(N)=NCCC[C@H](N)C(=O)NCC(=O)N[C@@H](CC(=O)O)C(=O)O,16%[60.1 µM],·,·,·,·,·
CC(C)(C=O)C1=CC(=O)c2ccccc2C1=O,4%,?,50µM*,0%,?,?
COc1ccc(/C=C/c2ccc3ccccc3n2)c(OC)c1,-1%,·,·,·,?,11%
CCc1ccc(N2C(=O)CS(=O)(=O)C23C(=O)N(Cc2ccccc2)c2ccccc23)cc1 (stereo unspecified),-10%,-16%,·,1%,-12%,14%
COc1ccccc1-n1c(C)cc(/C=C2\C(=N)N3N=C(CC(=O)N4CCOCC4)SC3=NC2=O)c1C,0%,-2%,-2%,22%,20%,14%
CCCn1c(SCC(=O)NC(=O)NCc2ccccc2)n[nH]c1=O,18%,-13%,-1%,·,4%,29%
CCc1ccc2[nH]c(=O)c(CN(Cc3cccs3)Cc3nnnn3Cc3ccccc3)cc2c1,-11%,·,·,·,1%,-4%
Cc1nc2nc(C)n(-c3ccccc3)c2s1,-6%,14µM*,-6%,-1%,-5%,?
O=C1NC(=S)S/C1=C1\Sc2ccccc2N1CCCS(=O)(=O)O,-3%,?,-5%,-1%,2%,?
Cc1ccc(S(=O)(=O)N2[C@@H](c3ccc(C(C)(C)C)cc3)C(C(=O)O)=CC[C@H]2c2ccc(Cl)c(Cl)c2)cc1,-29%,0%,-8%,·,-3%,-6%
SMILES,POLK inh,Pol eta inh,WRN inhibitor,Pol beta inh,FEN1 inhibitor,POLI inh
NC(=O)C1Cc2ccccc2CN1S(=O)(=O)c1cccs1 (stereo unspecified),6%,-16%,2%,4%,-7%,35%
C[C@@H]1C(=O)N(S(=O)(=O)c2ccccc2[N+](=O)[O-])[C@H]1c1ccc(-c2ccccc2)cc1,-4%,·,·,·,0%,-29%
O=C(NNc1c2ccccc2nc2ccccc12)c1ccc(O)cc1,-10%[60.1 µM],-6%,-4%[11.6 µM],79µM*,?,-6%
O=C(NC1CCCCC1)c1c[nH]c2ccc(S(=O)(=O)Nc3ccccc3F)cc2c1=O,-14%,?,·,25µM*,-3%,?
O=[N+]([O-])c1cccc(S(=O)(=O)NCCNS(=O)(=O)c2cccc([N+](=O)[O-])c2)c1,10%[19.4 µM],·,·,·,·,·
O=C(Cc1ccc(OCc2ccccc2)cc1)NO,-8%,·,·,·,-4%,72%
Cn1cc(C(=O)NCc2ccccc2)c(=O)c2cc(S(=O)(=O)N3CCOCC3)ccc21,-4%,-14%,·,-9%,-5%,8%
COc1cc(OC)c(NC(=O)c2cnn(-c3ccccc3)c2-n2cccc2)cc1Cl,-2%,0%,·,50µM*,-2%,?
Cc1ccc(S(=O)(=O)Nc2cc(Br)cc3cccnc23)cc1,-11%,·,·,·,-21%,?
O=c1c(=O)n(-c2cccc(Cl)c2)ccn1Cc1cccc(F)c1,-25%,-13%,·,32µM*,-2%,9%
CCOc1cc(C2CC(=O)N3CN(C4CCCCC4)CSC3=C2C#N)ccc1O (stereo unspecified),-29%,-13%,6%,-17%,?,35µM*
CC(=O)c1cccc(NC(=O)c2sc3nc4c(cc3c2N)CCCC4)c1,9%,79µM*,·,?,5%,-5%
CCNc1ncc2nc(-c3cccs3)c(=O)n(Cc3cccs3)c2n1,-5%[60.1 µM],·,·,·,·,·
COc1ccc(C(=O)Nc2cc(-c3nc4ccccc4s3)ccc2OC)cc1,-5%,-17%,·,29%,-12%,3%
O=c1c2c3c(sc2n(CCN2CCCC2)c(=O)n1Cc1ccco1)CCCCC3,-21%,3%,-13%,?,-10%,18%
Cc1ccc(-c2cc(C(=O)N/N=C/C(Br)=C/c3ccccc3)n[nH]2)o1,?,-5%,-11%[11.6 µM],35µM*,-3%,?
O=C(N/N=C/c1ccc(Cl)cc1)c1ccc2c(c1)OCO2,-6%,7%,0%[11.6 µM],35µM*,2%,79µM*
COc1ccc(NC(=O)CCS(=O)(=O)c2ccc3c(c2)oc(=O)n3C)cc1,-24%,?,-4%[11.6 µM],?,-4%,50µM*
Cc1cc(C(=O)NC(Cc2c[nH]c3ccccc23)C(=O)O)c(C)o1 (stereo unspecified),-13%,-7%,1%,-1%,4%,132%
O=[N+]([O-])c1c(NCc2ccco2)ccc2nonc12,1%,-19%,4%,3.2µM*,3%,63%
C=CCOC(/C=C/c1ccccc1)CC (stereo unspecified),-21%,·,·,·,-15%,-4%

# High-throughput results deposited in PubChem by National Center for Advancing Translational Sciences (NCATS).
